Rows were chosen to be rich in hits. Some 3.8% of all compounds tested hit in one or more screens of this group.
Y pestis TopoI = Yersinia pestis topoisomerase I inhibitors, primary screen, biochemical, cleavage product accumulation, plate reader, single point. DNA topoisomerase I (Yersinia pestis CO92). Y. pestis Topo-I cleavage product accumulation. activity, % at 10 µM. hit rate 0.064% among 360,000; in the data active means activity above about 50%, passing the limit was not always enough
PrP UTR inh = inhibition of PrP 5' UTR reporter expression; cell-based PrP 5' UTR mRNA reporter, plate reader; inhibition, % (concentration not given with the values); hit rate 0.35% among 340,000; in the data active means inhibition above about 52%
Mtb hypoxia rep = PubChem AID 1159583; M. tuberculosis hypoxia-regulated fluorescent reporter, fluorescence; fluorescence inhibition, % (no concentration beside the values); hit rate 0.1% among 300,000; in the data active means fluorescence inhibition mostly above about 23%, no sharp cut-off; inactive means mostly below about 17%
Mtb FBA inh = Mtb FBA enzyme inhibitors, primary screen, biochemical, fluorescence, strain H37Rv; Fructose-bisphosphate aldolase (Mycobacterium tuberculosis (strain ATCC 25618 / H37Rv)), …; purified M. tuberculosis FBA, fluorescence read-out; inhibition, % at 1 µM; hit rate 2.3% among 360,000; AID 588726, 2011
Target sequence (P9WQA3 whole entry, looked up): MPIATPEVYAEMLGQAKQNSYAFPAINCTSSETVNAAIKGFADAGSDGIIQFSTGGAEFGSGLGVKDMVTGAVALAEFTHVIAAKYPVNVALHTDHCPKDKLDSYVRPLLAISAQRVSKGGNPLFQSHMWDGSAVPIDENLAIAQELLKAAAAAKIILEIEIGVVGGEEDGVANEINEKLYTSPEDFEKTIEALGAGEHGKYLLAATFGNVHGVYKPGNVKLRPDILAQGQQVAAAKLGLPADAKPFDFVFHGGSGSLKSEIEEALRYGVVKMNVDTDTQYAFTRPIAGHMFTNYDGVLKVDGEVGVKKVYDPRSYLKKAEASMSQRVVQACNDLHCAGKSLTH
PrPC TRFRET = inhibitors of human cell surface prion protein PrPC, primary screen, cell-based, TR-FRET. Major prion protein (Homo sapiens), P04156. TR-FRET read-out. inhibition, % at 13.8 µM. hit rate 0.43% among 370,000; in the data active means inhibition above about 24%
GDH-TPI counter-1 = GDH-TPI coupling enzyme inhibitors, primary screen, artefact control for M. tuberculosis FBA inhibitor project, biochemical, absorbance, full deck. GDH-TPI coupled enzyme counterscreen, NADH absorbance. inhibition, % at 4.8 µM. hit rate 1.2% among 360,000; in the data active means inhibition above about 30%
Mtb FBA inh conf = M. tuberculosis aldolase blockers, biochemical, fluorescence, strain H37Rv, confirmation | shares compounds with Mtb FBA inh | purified M. tuberculosis FBA, fluorescence read-out | inhibition, % at 1 µM | hit rate 78% among 5,600 | AID 651616, 2012
GDH-TPI counter-2 = GDH-TPI coupling enzyme inhibitors, artefact control for M. tuberculosis FBA inhibitor project, biochemical, fluorescence, high throughput. shares compounds with Mtb FBA inh. GDH-TPI coupled enzyme counterscreen. hit rate 81% among 5,600. inhibition, % at 1 µM; in the data active means inhibition above about 10%
A number is an active result; – = inactive; · = not tested or not shown; + = active, no number. Unless noted, no stated cut-off is given here; in the data, active means inhibition above about 27%; inactive means the rest.

SMILES	Y pestis TopoI	PrP UTR inh	Mtb hypoxia rep	Mtb FBA inh	PrPC TRFRET	GDH-TPI counter-1	Mtb FBA inh conf	GDH-TPI counter-2
O=c1c2ccccc2c(/C=N/c2n[nH]c(CCCO)n2)c(O)n1-c1ccccc1Cl	–	–	–	30	–	–	73	57
COc1ccc2oc(C(=O)OCC(=O)NC3CCCC3)c(C)c2c1	–	–	–	38	–	–	132	113
CCCCN(C)C(=O)c1cc2cc3cc(OC)ccc3nc2o1	–	–	–	74	–	–	166	127
CCC1CCCN1Cn1cnc2c([nH]c3ccc(OC)cc32)c1=O (stereo unspecified)	–	–	–	54	–	–	94	74
CC(=NNC(=O)CN1CCN(Cc2ccccc2)CC1)c1cccs1	·	·	–	·	·	·	·	·
CCOC(=O)CC(=O)CSc1nc(-c2cccnc2)cc(C)c1C#N	–	–	·	–	–	–	·	·
COc1ccc2c(C)c(CCC(=O)N3C[C@H]4C[C@@H](C3)c3cccc(=O)n3C4)c(=O)oc2c1	–	–	·	68	–	–	118	128
CC(=O)N1C(Cc2ccccc2)C=C[C@]1(C)C(=O)NCCc1c[nH]c2ccccc12 (stereo partly specified)	·	·	–	·	·	·	·	·
CCOc1ccc(-c2cc(C(=O)NCCCN3CCN(CC)CC3)c3ccccc3n2)cc1	–	–	–	46	–	–	61	48
COc1ccc(CCNc2oc(Cc3cccc4ccccc34)nc2C#N)cc1OC	–	–	–	–	–	–	·	·
CCCCc1cc(=O)oc2cc(C)cc(OCC(=O)Nc3ccccn3)c12	–	–	–	34	–	–	–	–
CN(C)c1ccc(NC(=O)Cc2ccccc2)c2ccccc12	–	–	–	29.0	–	–	38.7	33.8
Cn1cc(-c2nc3ccccc3[nH]2)c2ccccc21	–	–	–	44	–	–	–	–
COc1ccc(NC(=O)C2(C)Cc3c(-c4ccc5c(c4)OCO5)ccnc3O2)cn1 (stereo unspecified)	–	·	·	42	–	–	169	124
Oc1[nH]c2ccccc2c1C1=NCCCC1	–	–	–	–	–	–	·	·
O=C1NC(c2ccc(Br)cc2)Nc2ccccc21 (stereo unspecified)	–	–	–	41.8	–	–	102.2	94.9
CC(=O)Nc1ccc(S(=O)(=O)Nc2nc3ccccc3nc2Nc2cccc(O)c2)cc1	–	–	–	75	–	–	72	58
Cc1ccn2c(c1)nc(=O)c1cc(S(=O)(=O)N3CCOCC3)ccc12	–	–	–	79	–	–	153	109
COc1ccc(S(=O)(=O)N(C)CC2Oc3c(NC(=O)Nc4c(C)noc4C)cccc3C(=O)N(C(C)CO)CC2C)cc1 (stereo unspecified)	·	·	–	·	·	·	·	·
CCN(N=O)C(Cc1ccccc1)CN(N=O)C(Cc1ccccc1)CN(C)N=O (stereo unspecified)	·	·	–	·	·	·	·	·
Cc1ccccc1-n1c(O)c(C=Nc2nccs2)c(=O)[nH]c1=O	·	·	–	·	·	·	·	·
COc1cccc2sc(Nc3nnc(-c4cccs4)o3)nc12	–	–	–	–	–	–	·	·
C=CCOc1ccc2oc(=O)cc(C)c2c1	–	–	–	–	–	–	·	·
COC(=O)Cc1c(C)c2ccc(OCC(C)=O)c(C)c2oc1=O	–	–	·	79	–	–	–	–
COc1ccccc1CNCc1cc(=O)oc2c(C)c(C)ccc12	–	–	–	–	–	–	·	·
SMILES	Y pestis TopoI	PrP UTR inh	Mtb hypoxia rep	Mtb FBA inh	PrPC TRFRET	GDH-TPI counter-1	Mtb FBA inh conf	GDH-TPI counter-2
Cc1ccc(/C=C(/C#N)C(=O)NC(C)c2ccccc2)o1 (stereo unspecified)	–	–	–	–	–	–	·	·
COc1cccc(N2C(CC(=O)O)c3ccc(C=CC(=O)O)cc3S2(=O)=O)c1 (stereo unspecified)	·	·	–	·	·	·	·	·
Cc1c(OC(C)C(=O)NCCN2CCOCC2)ccc2c3c(c(=O)oc12)CCCC3 (stereo unspecified)	–	–	–	34	–	–	50	38
Cc1cccc(N=CC2=C(O)CC(C)(C)CC2=O)n1	·	·	–	·	·	·	·	·
COc1ccc(-c2nc3n(c2C)Cc2ccccc2-3)cc1	–	–	–	111	–	–	101	93
COc1ccc(OC)c(-n2c(O)c(C=Nc3c(C)n(C)n(-c4ccccc4)c3=O)c(=O)[nH]c2=O)c1	–	–	–	–	–	–	·	·
COc1ccc(-c2c(-c3cc(OC)cc(OC)c3)n(C)c3ccc(-c4ccc(S(N)(=O)=O)cc4)cc23)cc1	–	–	–	54	–	–	53	47
OCCCNc1ncnc2sc3c(c12)CCN(Cc1ccccc1)C3	–	–	–	72	–	–	76	62
COc1ccc2oc(C(=O)OCC(=O)Nc3cc(S(=O)(=O)N4CCOCC4)ccc3C)c(C)c2c1	–	–	–	32	–	–	–	–
CCCN1C(=O)c2ccccc2NC1c1ccc(Br)cc1 (stereo unspecified)	–	–	–	68	–	–	68	60
CC(C)c1cc(Cn2c3ccccc3c(=O)n2C(C)Cn2cc(COc3ccccc3)nn2)on1 (stereo unspecified)	·	·	·	·	–	·	·	·
COc1cccc2c3cccc(OC)c3c3[nH]cnc3c12	–	–	·	–	–	–	·	·
Cc1cc2c(C(F)(F)F)cc(=O)oc2c2c1NCCC2	–	–	–	–	–	–	·	·
C=CCC(CC(=O)NCCO)C(=O)NCC(OC(=O)C(CC=C)Cc1ccc(F)cc1)c1ccccc1 (stereo unspecified)	·	·	–	·	·	·	·	·
CCCCc1cc(=O)oc2c(C)c(OCC(=O)N3CCC(C(=O)O)(c4ccccc4)CC3)ccc12	–	–	·	34.5	–	–	182.1	131.3
COc1ccc(CSc2ccc(-c3nc4ccccn4c3NCc3ccccc3)cc2OC)cc1	–	–	–	34	–	–	31	28
Cc1cc(C(=O)NC(c2ccccc2)[C@@]2(C)CC2C(C)C(=O)Nc2ccc3ccccc3c2)no1 (stereo partly specified)	·	·	–	·	·	·	·	·
Nc1nnc(-c2ccco2)s1	–	–	–	–	–	–	·	·
CC(=O)OC1[C@@]2(C)OC2CC[C@]23OC2C(OC3=O)C2=C(C)C(=O)O[C@@]21O (stereo partly specified)	·	·	–	·	·	·	·	·
C=CCOc1ccc2c3c(c(=O)oc2c1)CCCC3	–	–	·	74	–	–	+	+
